Measurements from PubChem BioAssay (NCATS).
Inconclusive results are not listed. Values without a mark were called inactive. Activity calls are given as the source filed them. Calls follow the shape of the full dose curve.

target: Nucleoprotein (Lymphocytic choriomeningitis virus (strain Armstrong)) (UniProt P09992); assay: qHTS for Inhibitors of the Functional Ribonucleoprotein Complex (vRNP) of Lymphocytic Choriomeningitis Arenaviruses (LCMV): LCMV Primary Screen - GLuc reporter signal (AID 1347086); conditions: LCMV minigenome vRNP cell assay, Gaussia luciferase reporter; series mostly up to 57.5 µM; activity change, negative = inhibition: at the top concentration; also: nearly all actives have a fitted effect of over 70% in size
Sequence (P09992 whole entry, looked up): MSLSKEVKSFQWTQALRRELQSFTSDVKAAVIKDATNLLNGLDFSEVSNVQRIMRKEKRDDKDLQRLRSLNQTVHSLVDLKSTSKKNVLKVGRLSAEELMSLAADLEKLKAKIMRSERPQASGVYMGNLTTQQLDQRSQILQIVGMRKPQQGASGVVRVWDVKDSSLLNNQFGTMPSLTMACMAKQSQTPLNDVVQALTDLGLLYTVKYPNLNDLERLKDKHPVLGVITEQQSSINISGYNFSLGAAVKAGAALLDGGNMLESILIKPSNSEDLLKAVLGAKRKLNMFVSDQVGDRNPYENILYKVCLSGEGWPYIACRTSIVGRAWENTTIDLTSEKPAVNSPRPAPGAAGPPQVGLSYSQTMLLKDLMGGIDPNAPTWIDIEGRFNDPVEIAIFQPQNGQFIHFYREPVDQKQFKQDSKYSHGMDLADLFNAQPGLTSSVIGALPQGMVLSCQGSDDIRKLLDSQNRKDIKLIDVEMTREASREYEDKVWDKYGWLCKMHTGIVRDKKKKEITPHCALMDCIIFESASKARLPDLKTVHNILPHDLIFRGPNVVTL
% is scaled to controls: 0 for no effect and ±100 for the full control effect; potency is read from the fitted curve at half-maximal effect.

SMILES | Potency | activity change, negative = inhibition
Oc1ccc(-c2ccc(-c3cc(Nc4cccc(CNC5CC5)c4)n[nH]3)cc2)c(O)c1 | 12.2 µM (active) | 
O=C(CCCCCCNC(=O)c1cnc(N(c2ccccc2)c2ccccc2)nc1)NO |  | -7.55%
COc1cc(C(=O)N2CCC(N3CCN(C)CC3)CC2)ccc1Nc1ncc2c(n1)N(C)c1ccccc1C(=O)N2C | 10.9 µM (active) | 
O=C(CCCCCCC(=O)Nc1cccnc1)NO |  | -26.7%
COc1cc2c(cc1-c1c(C)noc1C)ncc1[nH]c(=O)n([C@H](C)c3ccccn3)c12 | 9.68 µM (active) | 
CC=C(C)C(=O)O[C@H]1C(C)=C[C@]23C(=O)[C@@H](C=C(CO)[C@@H](O)[C@]12O)[C@H]1[C@@H](C[C@H]3C)C1(C)C |  | 0.353%
N=c1ccn2c(n1)O[C@H]1[C@H](O)[C@@H](CO)O[C@H]12 |  | 21.3%
N[C@@]1(C(=O)O)CS(=O)(=O)[C@H]2[C@H](C(=O)O)[C@H]21 |  | 20.3%
CN1N=C(N)c2cn([C@@H]3O[C@H](COP(=O)(O)O)[C@@H](O)[C@@H]3O)c3ncnc1c23 |  | -20.7%
CN(C)C(=O)/N=N/C(=O)N(C)C |  | -7.86%
O=C1c2ccccc2-c2n[nH]c3cccc1c23 | inactive | 
CC(C)C(C)C=CC(C)C1CCC2C3=CC=C4CC(O)CCC4(C)C3CCC21C (stereo unspecified) | 7.69 µM (active) | 
Cc1cc(Cl)ccc1OCCCC(=O)NO |  | 16.1%
CC1(C)CC(O)CC(C)(C)N1[O] |  | -26.9%
O=c1[nH]c2cc(Cl)c(Cl)cc2[nH]c1=O |  | -24.3%
CC(C)c1cc(-c2n[nH]c(=O)n2-c2ccc3c(ccn3C)c2)c(O)cc1O | 0.306 µM (active) | 
C=CCn1c(=O)c2c(nc(-c3ccc(S(=O)(=O)O)cc3)n2C)n(C)c1=O |  | -18.9%
O=c1[nH]c(=O)n([C@H]2C[C@@H](O)[C@@H](CO)O2)cc1C=CBr |  | 12.6%
CCC(C(=O)O)C1CCC(C)C(C(C)C(O)C(C)C(=O)C(CC)C2OC3(C=CC(O)[C@@]4(CC[C@](C)(C5CC[C@@](O)(CC)C(C)O5)O4)O3)C(C)CC2C)O1 (stereo partly specified) | 0.968 µM (active) | 
Cc1ccc2nc(NC(=O)CSc3nc4c(c(=O)n3-c3ccccc3)SCC4)sc2c1 | 8.63 µM (active) | 
COc1cc(F)c(F)c(Nc2ccc(I)cc2F)c1NS(=O)(=O)C1(C[C@H](O)CO)CC1 |  | 4.99%
OC[C@H]1O[C@@H](n2cnc3c(NC4CCCC4)ncnc32)[C@H](O)[C@@H]1O |  | -14.5%
CC(C)C[C@H](CC(=O)O)C(=O)N[C@@H](Cc1c[nH]c2ccccc12)C(=O)N[C@@H](C)c1ccccc1 |  | -2.72%
O=C1NC(=O)C(c2cnc3ccccn23)=C1c1cn2c3c(cccc13)CN(C(=O)N1CCOCC1)CC2 |  | -31.3%

tested on: not listed separately; assay: Cytotoxicity counterscreen for inhibitors of SARS-CoV-2 cell entry (AID 1645845); conditions: cell viability (SARS-CoV-2 entry assay cells); series mostly up to 57.1 µM; activity change, negative = cytotoxicity: at the top concentration; outcome: at the top concentration; also: nearly all actives have a fitted effect of over 50% in size
Procedure, shortened: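 ATP-content luminescence (ATPLite 1step, 15 min RT) read after 48 h compound exposure of Expi293F cells stably expressing human ACE2; normalized to cells-only wells and media-only wells.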

SMILES | activity change, negative = cytotoxicity | Potency | outcome
CCNc1cc(NC2CCC(O)CC2)nc(Nc2ccc3c(ccn3Cc3ccccc3)c2)n1 (stereo unspecified) | -18.2% |  | 
O=C1c2c(O)cc(O)cc2OC(c2ccc(O)c(O)c2)C1O (stereo unspecified) | 0.21% |  | 
CCc1ccc(OCc2ccccc2C(=O)Nc2ccc3nc(C)cc(N)c3c2)cc1 |  | 15.8 µM (active) | 
CN(C(Cc1ccc(OS(=O)(=O)c2cccc3cnccc23)cc1)C(=O)N1CCN(c2ccccc2)CC1)S(=O)(=O)c1cccc2cnccc12 (stereo unspecified) |  |  | inactive
COc1cc2c(cc1-c1c(C)noc1C)ncc1[nH]c(=O)n([C@H](C)c3ccccn3)c12 | -18.4% |  | 
N[C@@]1(C(=O)O)CS(=O)(=O)[C@H]2[C@H](C(=O)O)[C@H]21 |  |  | inactive
O=C(O)CCCCCC(=O)NN=C1CCCC1 | 4.29% |  | 
O=C(Nc1ccc(Oc2ccnc3[nH]ccc23)c(F)c1)c1cccn(-c2ccc(F)cc2)c1=O | 1.91% |  | 
O=C1NC(O)CCN1[C@@H]1O[C@H](CO)[C@H](O)[C@H]1O (stereo partly specified) | -4.17% |  | 
O=C1c2ccccc2-c2n[nH]c3cccc1c23 | -9.89% |  | 
CC(C)C(C)C=CC(C)C1CCC2C3=CC=C4CC(O)CCC4(C)C3CCC21C (stereo unspecified) | 0.0801% |  | 
Cc1cc(Cl)ccc1OCCCC(=O)NO | 1.86% |  | 
Cn1cc(C[C@@H](N)C(=O)O)c2ccccc21 |  |  | inactive [at 11.3 µM]
CCN(CC)CCNC(=O)c1ccc2nc(-c3ccccc3)c(-c3ccc(CN4CCC(n5c(=O)[nH]c6ccccc65)CC4)cc3)nc2c1 |  | 5.62 µM (active) | 
C[S+](C)CCC(N)C(=O)O (stereo unspecified) |  |  | inactive
CCC(C(=O)O)C1CCC(C)C(C(C)C(O)C(C)C(=O)C(CC)C2OC3(C=CC(O)[C@@]4(CC[C@](C)(C5CC[C@@](O)(CC)C(C)O5)O4)O3)C(C)CC2C)O1 (stereo partly specified) | -10.8% |  | 
CC(C)C[C@H](NC(=O)CNC(=O)c1cc(Cl)ccc1Cl)B1OC(=O)CC(CC(=O)O)(C(=O)O)O1 (stereo partly specified) |  | 0.891 µM (active) | 
COc1cc(Nc2ncc(F)c(Nc3ccc4c(n3)N(COP(=O)(O)O)C(=O)C(C)(C)O4)n2)cc(OC)c1OC | -0.399% |  | 
CCc1ccc(C(=O)Nc2cc(CN3CCN(C)CC3)cc(C(F)(F)F)c2)cc1C#Cc1cnc2ccnn2c1 |  | 31.6 µM (active) | 
C[C@H](CCC(=O)O)[C@H]1CC[C@H]2[C@H]3[C@@H](CC[C@]12C)[C@@]1(C)CC[C@@H](O)C[C@H]1C[C@@H]3O | 2.36% |  | 
CC(C)C[C@H](CC(=O)O)C(=O)N[C@@H](Cc1c[nH]c2ccccc12)C(=O)N[C@@H](C)c1ccccc1 |  |  | inactive
O=C1NC(=O)C(c2cnc3ccccn23)=C1c1cn2c3c(cccc13)CN(C(=O)N1CCOCC1)CC2 | -5.11% |  | 
